Compound activity as filed in PubChem.
An excerpt weighted towards active compounds, which were near 3.7% of everything screened.
HTT-AS promoter: activators of huntingtin-antisense promoter activity | HEK293 HTT-AS promoter firefly luciferase reporter, 24 h; response scale: percent change from vehicle, -100% = no light | Potency, µM (doses to about 57.5 µM), actives largely listed as activators | hit rate 0.24% among 48,000; note: nearly all actives have a fitted effect of over 55% in size
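Firefly luciferase readout (Dual-Glo, 10 min RT) after 24 h, 37 °C compound exposure (final up to 57.5 uM) of HEK293 reporter cells cultured 24 h beforehand; PTC124 at 50 uM final as control inhibitor; activity scaled vehicle 0%, zero RLU -100%.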
HTT promoter inh: inhibits huntingtin promoter activity | HEK293 HTT promoter firefly luciferase reporter, 24 h | Potency, µM (series often up to 57.5 µM), hits mostly inhibitors | hit rate 0.93% among 48,000 | AID 1508623; note: nearly all actives have a fitted effect of over 50% in size
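Quantitative HTS used concentration series of up to 57.5 uM final on HEK293 luciferase reporter cells, 24 h at 37 degrees C. Readout was Dual-Glo firefly luminescence.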
DRV1 agonist: agonists of human resolvin D1 receptor DRV1 (GPR32) | CHO-K1 GPR32 beta-arrestin PathHunter luminescence, 90 min; zero percent set by DMSO-only wells | AID 1346428 | hit rate 2.5% among 48,000 | activation, % at 76.9 µM | O75388;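 active = activation of at least 60% and not above a set upper limit, about 1 call in 100 departs from these limits; inconclusive = activation of 40% to 60%, or above that upper limit; inactive = activation under 40%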
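Luminescent readout of beta-Gal complementation quantifies ligand-induced beta-arrestin association with GPR32 in CHO-K1 cells; 90 min compound incubation at 37 °C, detection 1 h at room temperature.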
B2AR arrestin ag: agonists recruiting beta-arrestin to human beta2-adrenergic receptor | HTLA Tango cells, beta-arrestin recruitment, luciferase luminescence, 18 h | Potency, µM (series often up to 46.1 µM), usual class: activators | 44,000 tested, under 10 active
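Receptor–beta-arrestin recruitment read by tTA-responsive luciferase: compound titrations (up to 46 µM) incubated 18 h with Tango cells, then luminescent substrate 15 min at room temperature. Concentration-response fits classified by r2, efficacy and activity.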
GALC G270D act: enhancers of human galactocerebrosidase G270D mutant activity in cells. hit rate 0.1% among 45,000. 145M-Twi-hGALC-G270D cells, HMU-beta-Gal fluorescence, 48 h. Potency, µM (titrated, usually from 57.5 µM), most hits filed as activators; note: nearly all actives have a fitted effect of over 65% in size
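qHTS, 1536-well; 145M-Twi-hGALC-G270D cells (WT line also made) in DMEM/F12 + 10% FBS; compound incubation on live cells; HMU-β-gal 0.1 mM final, pH 5.2, NaTC; carbonate stop; fluorescence increase = enhanced residual activity.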
FH mod: Identification of activators of human fumarate hydratase by quantitative high-throughput screening | Fumarate hydratase, mitochondrial (Homo sapiens), P07954 | FH coupled MDH/diaphorase resazurin fluorescence, 15 min | Potency, µM (doses to about 79.9 µM), usual class: inhibitors | hit rate 0.22% among 54,000; note: the screen sought activators but most active calls are inhibition curves; nearly all actives have a fitted effect of over 45% in size
Target sequence (P07954 whole entry, looked up): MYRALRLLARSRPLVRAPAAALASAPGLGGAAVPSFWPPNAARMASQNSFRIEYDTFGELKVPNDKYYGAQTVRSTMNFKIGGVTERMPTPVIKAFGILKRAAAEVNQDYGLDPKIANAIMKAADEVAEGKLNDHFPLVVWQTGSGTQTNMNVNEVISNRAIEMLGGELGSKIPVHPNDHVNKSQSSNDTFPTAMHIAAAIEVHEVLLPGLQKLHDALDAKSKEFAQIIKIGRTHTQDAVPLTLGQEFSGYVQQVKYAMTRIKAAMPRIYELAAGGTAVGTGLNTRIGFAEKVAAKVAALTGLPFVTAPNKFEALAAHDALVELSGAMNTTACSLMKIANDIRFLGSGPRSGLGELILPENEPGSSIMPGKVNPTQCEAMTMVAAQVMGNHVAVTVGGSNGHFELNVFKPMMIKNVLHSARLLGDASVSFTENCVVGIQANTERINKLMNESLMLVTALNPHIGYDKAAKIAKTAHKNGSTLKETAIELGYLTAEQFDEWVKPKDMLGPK
Large screens that a line does not name were inactive; ! = repeats disagree. Unless noted, calls come from the whole dose curve; as a rule, active = well fitted curve in the direction sought with a large enough effect; inconclusive = small, poorly fitted or top-dose-only effect, or another doubt; inactive = no such curve, though single readings can be large; an effect the other way counts as inactive or inconclusive.

COc1cc(NC(=O)c2ccc(-c3nc(COc4ccccc4)c(C)o3)cc2)cc(OC)c1	HTT promoter inh 14µM, FH mod inconclusive
C=CCc1ccc(O[C@@H]2O[C@H](CO[C@@H]3O[C@H](CO)[C@@H](O)[C@H](O)[C@H]3O)[C@@H](O)[C@H](O)[C@H]2O)c(O)c1	none (no result: HTT-AS promoter, HTT promoter inh, DRV1 agonist, B2AR arrestin ag, GALC G270D act)
COc1cc(CN(C(=O)c2ccc(OC(C)C)cc2)c2ccccn2)cc(OC)c1OC	HTT promoter inh 15.8µM
O=C(Cn1c(=O)oc2cc(S(=O)(=O)NCc3ccccc3)ccc21)NCc1ccc(Cl)cc1	HTT promoter inh inconclusive
CCCCNc1nc2c(c(=O)n(C)c(=O)n2C)n1CC(O)COc1ccccc1C (stereo unspecified)	DRV1 agonist 66.6
CCCCCOC(=O)Nc1nc(=O)n(C2O[C@H](C)[C@@H](O)[C@H]2O)cc1F (stereo partly specified)	none (no result: HTT-AS promoter, HTT promoter inh, DRV1 agonist, B2AR arrestin ag, GALC G270D act)
COc1ccc(C#Cc2ccc(C(=O)N3CCC[C@@H](CO)C3)cc2)cc1	none (no result: HTT-AS promoter, HTT promoter inh, DRV1 agonist, B2AR arrestin ag, GALC G270D act)
COc1cc2nc(N3CCC(N4CCCCC4)CC3)nc(NC3CCCCCC3)c2cc1OC	none (no result: HTT-AS promoter, HTT promoter inh, DRV1 agonist, B2AR arrestin ag, GALC G270D act)
C/C=C/C=C/C=C/C(=O)N(C)C(C(=O)NC(C)C(=O)N1CCCC1C(N)=O)C(C)C (stereo unspecified)	none (no result: HTT-AS promoter, HTT promoter inh, DRV1 agonist, B2AR arrestin ag, GALC G270D act)
COc1ccc(-c2nc(CNC(=O)Nc3ccccc3)c(C)o2)c(OC)c1	DRV1 agonist 65
Cc1ccccc1CN1C(=O)C(O)(CC(=O)c2cccc(Br)c2)c2ccccc21 (stereo unspecified)	HTT promoter inh inconclusive, FH mod 31.6µM
COc1ccc(CN(C(=O)c2cc3ccccc3oc2=O)C2CCS(=O)(=O)C2)cc1 (stereo unspecified)	HTT-AS promoter inconclusive
Cc1cccc(NC(=O)Cn2c(=O)n(CCc3ccccc3)c(=O)c3ccccc32)c1	DRV1 agonist 74.8
CCc1ccc2[nH]cc(S(=O)(=O)c3ccc(C(C)C)cc3)c(=O)c2c1	HTT promoter inh inconclusive, DRV1 agonist 65.4
O=C(Nc1cccc(C(=O)Nc2ccc(S(=O)(=O)O)c3cc(S(=O)(=O)O)cc(S(=O)(=O)O)c23)c1)Nc1cccc(C(=O)Nc2ccc(S(=O)(=O)O)c3cc(S(=O)(=O)O)cc(S(=O)(=O)O)c23)c1	FH mod 28.2µM (no result: HTT-AS promoter, HTT promoter inh, B2AR arrestin ag, GALC G270D act)
Cc1ccc2c(CNCc3cccs3)c(C(=O)O)n(Cc3ccc(F)cc3)c2c1	HTT promoter inh inconclusive, DRV1 agonist 92, FH mod inconclusive
FC(F)(F)c1cccc(Nc2nc3nonc3nc2Nc2ccc(Cl)cc2)c1	HTT promoter inh 0.35µM, FH mod inconclusive
CC(C)(C)CC(=O)OCC(=O)[C@@]1(O)CC[C@H]2[C@@H]3CCC4=CC(=O)C=C[C@]4(C)[C@H]3[C@@H](O)C[C@@]21C	DRV1 agonist 119 (no result: B2AR arrestin ag)
CC(C#N)C(C)O[C@@H]1O[C@H](CO)[C@@H](O)[C@H](O)[C@H]1O (stereo partly specified)	none (no result: HTT-AS promoter, HTT promoter inh, DRV1 agonist, B2AR arrestin ag, GALC G270D act)
COc1ccc(Nc2c(-c3ccc(Cl)cc3)nc3cnccn23)cc1OC	DRV1 agonist 97.5
CCc1ccc(/C=C2/SC(=S)NC2=O)cc1	FH mod 15.8µM (no result: HTT-AS promoter, HTT promoter inh, B2AR arrestin ag, GALC G270D act)
O=C(Cn1c(=O)oc2cc(S(=O)(=O)NCc3ccccc3)ccc21)NCc1ccc(F)cc1	DRV1 agonist 111.1
CCc1c(C)nc2nc(-c3ccccc3)nn2c1NCc1ccc(C)cc1	DRV1 agonist 72.2, FH mod inconclusive
C[n+]1cc2c3c(ccc2c2ccc4cc5c(cc4c21)OCO5)OCO3	HTT promoter inh 2.82µM, DRV1 agonist inconclusive, FH mod 15.8µM! (no result: B2AR arrestin ag)
COc1ccc(CCn2c(=O)c3ccccc3n(CC(=O)Nc3cccc(C)c3)c2=O)cc1OC	none
C[C@]12CCC(=O)C=C1CC[C@@H]1[C@@H]2[C@@H](O)C[C@@]2(C)[C@H]1CC[C@]2(O)C(=O)COC(=O)CCC(=O)O	none (no result: B2AR arrestin ag)
Cn1c(=O)[nH]c(=O)c2c1nc(NCCO)n2CC(O)COc1ccccc1 (stereo unspecified)	none (no result: HTT-AS promoter, HTT promoter inh, GALC G270D act, FH mod)
COc1cccc(C(=O)NCCc2csc3nc(-c4ccccc4F)nn23)c1OC	DRV1 agonist 68
COc1cc(C(=O)NC2CCN(C)CC2)ccc1Nc1ncc2c(n1)N(C1CCCC1)CC(F)(F)C(=O)N2C	none (no result: HTT-AS promoter, HTT promoter inh, DRV1 agonist, B2AR arrestin ag, GALC G270D act)
COc1ccc(Cn2c(C(=O)O)c(CNCc3cccs3)c3ccc(C)cc32)cc1	DRV1 agonist inconclusive
CC(C)(C)NS(=O)(=O)c1cncc(-c2cc(F)c3nc(N)nn3c2)c1	none (no result: HTT-AS promoter, HTT promoter inh, DRV1 agonist, B2AR arrestin ag, GALC G270D act)
CCCCc1ccc(NC(=O)c2ccc3c(c2)CCN3S(=O)(=O)CC)cc1	HTT promoter inh 22µM
CCOC(=O)c1c(NC(=O)/C=C/c2ccc(Cl)cc2)sc2c1CCC(C)C2 (stereo unspecified)	DRV1 agonist 79.4
Cc1onc(-c2ccc(Br)cc2)c1C(=O)Nc1ccc(Br)cc1F	none
CC(C)(C)Nc1nc2cc(Cl)c(Cl)cc2nc1S(C)(=O)=O	none (no result: HTT-AS promoter, HTT promoter inh, DRV1 agonist, B2AR arrestin ag, GALC G270D act)
O=C(NCCCN1CCN(c2ccc(F)cc2)CC1)c1cc2c(s1)-c1ccccc1OC2	DRV1 agonist 80.4, FH mod inconclusive
O=C1NC(=O)/C(=C\c2ccc3nccc(-c4ccncc4)c3c2)S1	FH mod 25.1µM (no result: HTT-AS promoter, HTT promoter inh, DRV1 agonist, B2AR arrestin ag, GALC G270D act)
CCCCCn1c(=O)[nH]c2cc(C(=O)N3CCN(c4cccc(C(F)(F)F)c4)CC3)ccc2c1=O	HTT promoter inh inconclusive, DRV1 agonist 60.8
Cc1cccc(-n2ncc3c(NCCOCCO)ncnc32)c1	HTT-AS promoter 3.98µM
CCOc1ccccc1NC(=O)CCc1c(C)nc2cc(-c3ccccc3)nn2c1C	HTT promoter inh inconclusive
O=S(=O)(Nc1ccc(Br)cc1)c1ccc2nc(-c3ccccc3)[nH]c2c1	HTT promoter inh inconclusive, DRV1 agonist inconclusive
CCC(C)C(=O)O[C@@H]1[C@@H](O)[C@@H](O[C@H]2O[C@H](CO)[C@@H](O)[C@H](O)[C@H]2O)O[C@H](CO)[C@H]1O (stereo partly specified)	none (no result: HTT-AS promoter, HTT promoter inh, DRV1 agonist, B2AR arrestin ag, GALC G270D act)
O=C(CCCCCn1c(=O)[nH]c2ccccc2c1=O)N1CCN(c2cccc(C(F)(F)F)c2)CC1	none
CCOC(=O)c1ccc(NC(=O)c2ccc(-c3cccc(Cl)c3C)o2)cc1	none
Cc1nc2nc(CNC(=O)c3cccc(F)c3)nn2c(C)c1CCC(=O)Nc1ccc(F)cc1	none
Cc1cc(Br)ccc1NC(=O)c1ccc(NS(=O)(=O)c2c(C)noc2C)cc1	DRV1 agonist 63.8
Cc1oc(-c2ccccc2F)nc1CS(=O)(=O)CC(=O)N1CCN(c2ccc(Cl)cc2)CC1	HTT promoter inh 28.2µM, DRV1 agonist inconclusive
